The values below come from PubChem BioAssay (NCATS).

Experiment [1] can be described thus: Quantitative High-Throughput drug screen in 47 multiple myeloma cell lines against the NCATS MIPE library collection: VP6_DJ cell viability assay (AID 1919867). Further: nearly all actives have a fitted effect of over 40% in size. A digest of the protocol:
(§1)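 Inhibition of viability over 48 h was scored by ATP content (CellTiter-Glo) in 500-cell wells. Zero and full viability were defined by media-only and DMSO-only wells.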

Experiment [2] in a line: Quantitative High-Throughput drug screen in 47 multiple myeloma cell lines against the NCATS MIPE library collection: PE2_PLB cell viability assay (AID 1919869). Further: nearly all actives have a fitted effect of over 35% in size. In short, it runs like this:
as §1

A short description of experiment [3]: Quantitative High-Throughput drug screen in 47 multiple myeloma cell lines against the NCATS MIPE library collection: PCM6_Riken cell viability assay (AID 1919870). Further: nearly all actives have a fitted effect of over 30% in size. In short, it runs like this: as §1
Experiment [4] can be described thus: Quantitative High-Throughput drug screen in 47 multiple myeloma cell lines against the NCATS MIPE library collection: RPMI8226_ATCC cell viability assay (AID 1919871). Further: nearly all actives have a fitted effect of over 30% in size. In short, it runs like this:
as §1

Experiment [5] can be described thus: Quantitative High-Throughput drug screen in 47 multiple myeloma cell lines against the NCATS MIPE library collection: OPM2_DSMZ cell viability assay (AID 1919872). Further: nearly all actives have a fitted effect of over 30% in size. In short, it runs like this: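 Viability readout: CellTiter-Glo luminescence following 5 min room-temperature incubation with reagent. Prior exposure: 48 h, 37C, humidified 5% CO2, 500 cells per well.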

The nature of experiment [6]: Quantitative High-Throughput drug screen in 47 multiple myeloma cell lines against the NCATS MIPE library collection: KMS11_JCRBsus cell viability assay (AID 1919873). Further: nearly all actives have a fitted effect of over 50% in size. In short, it runs like this: as §1
Experiment [7] is described as follows: Quantitative High-Throughput drug screen in 47 multiple myeloma cell lines against the NCATS MIPE library collection: KMS28BM_JCRB cell viability assay (AID 1919874). Further: nearly all actives have a fitted effect of over 35% in size. A digest of the protocol: as §1
Experiment [8] in a line: Quantitative High-Throughput drug screen in 47 multiple myeloma cell lines against the NCATS MIPE library collection: UTMC2_PLB cell viability assay (AID 1919868). Further: nearly all actives have a fitted effect of over 55% in size.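 On viability (% of DMSO control): 100% = DMSO-only wells and 0% = media-only wells without cells.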 To be noted: CellTiter-Glo ATP luminescence, 48 h; viability (% of DMSO control): at 45.8 µM (top of the series). A digest of the protocol:
as §1

Inconclusive results are not listed. The source made the active and inactive calls. The call rests on the fitted dose curve; in most records, active means well fitted cell-killing curve with a large enough effect; inconclusive means small, poorly fitted or top-dose-only effect, or effect the other way; inactive means no such curve, though single readings can be large or run the other way.
Potency means the concentration at half of the fitted maximal effect.

On to `CCC(=C(CC)c1ccc(O)cc1)c1ccc(O)cc1`, for which the Potency in experiment [1] is 18.7 µM (active); in experiment [2], 18.7 µM (active); in experiment [3], 18.7 µM (active); in experiment [4] it was 29.6 µM (active); in experiment [5], 26.4 µM (active); in experiment [6], 14.8 µM (active). Also, in experiment [7], the Potency was 16.6 µM (active).
For the compound `C[C@H](CCC(=O)O)[C@H]1CC[C@H]2[C@H]3[C@@H](CC[C@]12C)[C@@]1(C)CC[C@@H](O)C[C@H]1C[C@@H]3O`, the values for the Potency in experiment [1] and in experiment [5] were 20.9 µM (active) and 6.62 µM (active), respectively. In addition, the Potency entry in experiment [8], in experiment [2] and in experiment [6] was “inactive” throughout.
Consider `CCOC(=O)N1CCN([N+]([O-])=NOc2cc(ON=[N+]([O-])N3CCN(C(=O)OCC)CC3)c([N+](=O)[O-])cc2[N+](=O)[O-])CC1`, for which the Potency in experiment [1] was 6.62 µM (active); in experiment [8] it was 8.33 µM (active); in experiment [3] it was 6.62 µM (active); in experiment [4], 9.35 µM (active); in experiment [5], 18.7 µM (active); in experiment [6], 5.9 µM (active). For the same compound, the Potency in experiment [7] is 7.43 µM (active).
Regarding `CC1(C)OC2CC3C4CC(F)C5=CC(=O)C=CC5(C)C4C(O)CC3(C)[C@]2(C(=O)CO)O1` (stereo not given in full), the Potency in experiment [1] was 3.32 µM (active); in experiment [4] it was 0.0118 µM (active); in experiment [6], 0.0264 µM (active). Besides, the Potency result in experiment [8], in experiment [3], in experiment [5] and in experiment [7] was “inactive” throughout.
Regarding `Cn1c(=O)c(-c2c(Cl)cccc2Cl)cc2cnc(Nc3cccc(C(=O)O)c3)nc21`, the Potency in experiment [1] was 0.235 µM (active). Besides, the viability (% of DMSO control) in experiment [8] was 127% (active). The Potency entry in experiment [2], in experiment [4], in experiment [6] and in experiment [7] was “inactive” in each case.
For `CCC(=C(c1ccc(O)cc1)c1ccc(OCCNC)cc1)c1ccccc1`, the Potency in experiment [1] is 13.2 µM (active); in experiment [8], 9.35 µM (active); in experiment [3] it was 23.5 µM (active); in experiment [4] it was 26.4 µM (active); in experiment [6], 8.33 µM (active); in experiment [7], 23.5 µM (active).
Take `Cc1nn(Cc2ccccc2Cl)c(C)c1CN(C)CC(O)COc1ccc(Cl)cc1` (stereo not given): the Potency in experiment [1] was 20.9 µM (active); in experiment [8], 20.9 µM (active); in experiment [3] it was 18.7 µM (active); in experiment [4], 20.9 µM (active); in experiment [6], 23.5 µM (active); in experiment [7], 33.2 µM (active). In experiment [5], the Potency result was “inactive”.
For `O=C(c1ccc(C=Cc2n[nH]c3ccccc23)cc1)N1CCNCC1`, the Potency in experiment [1] is 3.72 µM (active); in experiment [8] it was 0.332 µM (active); in experiment [2], 5.9 µM (active); in experiment [5], 10.5 µM (active); in experiment [6], 1.05 µM (active).
On to `C[C@H]1O[C@@H](n2cc(F)c(=O)[nH]c2=O)[C@H](O)[C@H]1O`, for which the Potency in experiment [1] is 0.59 µM (active); in experiment [2], 1.87 µM (active); in experiment [3], 8.33 µM (active); in experiment [4] it was 9.35 µM (active); in experiment [6], 7.43 µM (active). The Potency entry in experiment [5] and in experiment [7] was “inactive” throughout.
As to `COc1ccc(-c2cc3nccn3c(Nc3ncccc3C(N)=O)n2)cc1OC`, the Potency was 0.935 µM (active) in experiment [1]; 1.18 µM (active) in experiment [8]; 0.59 µM (active) in experiment [2]; 8.33 µM (active) in experiment [5]; 4.69 µM (active) in experiment [6]; 6.62 µM (active) in experiment [7]. In addition, in experiment [4], the Potency entry is “inactive”.
Turning to `COC1CCC(C(=O)c2ccc3nc4c(cc3c2)CCCO4)CC1` (stereo not given), the Potency in experiment [1] was 13.2 µM (active); in experiment [2] it was 18.7 µM (active); in experiment [3] it was 16.6 µM (active); in experiment [4], 20.9 µM (active); in experiment [5], 23.5 µM (active); in experiment [6] it was 20.9 µM (active).
As for `CN(C)CCN(C)C(=O)c1ccc(NC(=O)Nc2ccc(-c3nc(N4CCOCC4)c4ccn(CC(F)(F)F)c4n3)cc2)cc1`, the Potency in experiment [1] was 0.0469 µM (active); in experiment [8], 0.0074 µM (active); in experiment [2] it was 0.0074 µM (active); in experiment [4] it was 0.0833 µM (active); in experiment [5], 0.187 µM (active); in experiment [6], 0.0372 µM (active). Further, the Potency in experiment [7] was 0.0148 µM (active).
With `Nc1[nH]nc2nnc(-c3c(-c4ccccc4)nn4ccccc34)cc12`, the Potency was 1.66 µM (active) in experiment [1]; 9.35 µM (active) in experiment [2]; 7.43 µM (active) in experiment [3]; 0.235 µM (active) in experiment [6]; 0.166 µM (active) in experiment [7]. For the same compound, the Potency result in experiment [4] and in experiment [5] was “inactive” in each case.
As for `C[C@@H](N)c1ccc(C(=O)Nc2ccnc3[nH]ccc23)cc1`, the Potency was 26.4 µM (active) in experiment [1], 16.6 µM (active) in experiment [8], 26.4 µM (active) in experiment [2] and 23.5 µM (active) in experiment [7]. Also, the Potency entry in experiment [4] and in experiment [5] was “inactive” throughout.
On to `Oc1cc(O)cc(C=Cc2ccc(O)c(O)c2)c1`, for which the Potency in experiment [1] was 10.5 µM (active); in experiment [2], 4.18 µM (active); in experiment [3], 10.5 µM (active).
With `COC(=O)Nc1ccc(-c2nc(N3CCOCC3)c3cnn(C4CCN(C(=O)OC)CC4)c3n2)cc1`, the Potency in experiment [1] was 0.148 µM (active); in experiment [2], 0.332 µM (active); in experiment [3], 1.87 µM (active); in experiment [4], 0.332 µM (active); in experiment [5], 2.35 µM (active); in experiment [6], 0.166 µM (active).
As to `C[C@H]1COC2=C1C(=O)C(=O)c1c2ccc2c1CCCC2(C)C`, the Potency in experiment [1] is 16.6 µM (active); in experiment [2], 26.4 µM (active).
For `CSc1cccc(Nc2ncc3cc(-c4c(Cl)cccc4Cl)c(=O)n(C)c3n2)c1`, the Potency in experiment [1] was 0.118 µM (active); in experiment [8], 0.0166 µM (active); in experiment [3], 0.187 µM (active); in experiment [4], 2.35 µM (active); in experiment [5], 1.32 µM (active); in experiment [6], 0.187 µM (active).
Regarding `CCCCCCCCCCCCCCCC(=O)O[C@H]1[C@@H](O)[C@@H](O)[C@@H]([C@H](NC(=O)[C@@H]2C[C@@H](CCC)CN2C)[C@H](C)Cl)O[C@@H]1SC`, the Potency result in experiment [1], in experiment [3], in experiment [5] and in experiment [6] was “inactive” in each case. The results for the Potency in experiment [2] and in experiment [4] were 10.5 µM (active) and 3.32 µM (active), respectively.
As to `CC(=O)N1CCN(c2ccc(OCc3nn(C)c(C)c3-c3cccc4c(CCCOc5cc(C)c(Cl)c(C)c5)c(C(=O)O)n(Cc5cccnc5)c34)cc2)CC1`, the Potency in experiment [1] is 10.5 µM (active); in experiment [8] it was 7.43 µM (active); in experiment [3], 16.6 µM (active); in experiment [6] it was 20.9 µM (active); in experiment [7], 9.35 µM (active). Moreover, the Potency result in experiment [4] and in experiment [5] was “inactive” each time.
